Results reported in PubChem BioAssay (NCI).
Compounds without any hit were thinned out: in the full panel of roughly 79,000, 15% have a hit. Unmarked numbers belong to inactive results. No stated cut-off is given here; in the data, active means growth inhibition above about 70%; inactive means the rest.

experiment: NCI Yeast Anticancer Drug Screen. Data for the mlh1 strain (AID 171);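 further: 0% = growth of vehicle-treated control cultures of the same strain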; conditions: S. cerevisiae mlh1 strain growth inhibition; at 3.7 µM; hits give high values
Procedure, shortened: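 Compounds are applied to a genetically altered yeast strain, and its growth is compared with that of vehicle-treated cultures to give percent inhibition.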

In order of falling growth inhibition:
1. CC(=O)[O][Bi]([c]1ccccc1)[c]1ccccc1  30%
2. c1ccc2c(c1)Oc1cccc3cccc-2c13  15%
3. CC(C)C1=CCC2C(=C1)CCC1C(C)(C(=O)O)CCCC21C (stereo unspecified) (tested in a mixture with another compound)  11%
4. N#CN=Nc1cc(Cl)c(N=NC#N)cc1Cl  10%
5. COc1ccc(/C=C2\SC(=S)N(/C=C/c3nc4ccccc4[nH]c3=O)C2=O)cc1OC  5%
6. O=C(c1ccc(Cl)cc1Cl)C(Cl)Cl  3%
7. NNC(=O)CCc1ccc2ccc3ccccc3c2c1  3%
8. CCC(C)COC(=O)c1ccc(N=Cc2ccc(C=Nc3ccc(C(=O)OCC(C)CC)cc3)cc2)cc1 (stereo unspecified)  3%
9. Cc1ccc(S(=O)(=O)Oc2cc(Cl)c(Cl)cc2Cl)cc1  1%
10. COc1cc(CC2CC(c3ccc4c(c3)OCO4)OC2=O)cc(OC)c1OC (stereo unspecified)  -3%
11. CNC1C(OC2C(OC3C(O)C(O)C(N=C(N)N)C(O)C3N=C(N)N)OC(C)C2(O)CO)OC(CO)C(O)C1O (stereo unspecified)  -4%
12. COc1cc(/C=C2\CCc3ccccc3C2=O)cc(OC)c1OC  -7%
13. S=C(N/N=C/c1ccccn1)Nc1ccc(Cl)cc1  -9%
14. CCCCN(CCCC)CCSc1ccc(Cl)cc1  -11%
15. CC1(C)C(=O)OC(n2cc(F)c(=O)[nH]c2=O)C1=O (stereo unspecified)  -15%
16. Oc1ccc2ccccc2c1C(c1ccc(Cl)cc1)c1c(O)ccc2ccccc12  -25%
